# G9a block: qHTS Assay for Inhibitors of Histone Lysine Methyltransferase G9a. Histone-lysine N-methyltransferase EHMT2 (Homo sapiens), Q96KQ7. G9a H3K9 monomethylation, AlphaScreen, 2 h. Potency, µM (titrated, usually from 102 µM), without a hit: at the highest dose activity, negative = inhibition, most hits filed as inhibitors. 350,000 compounds, 8.8% hits; note: % is set by controls: 0 for no effect and ±100 for the full control effect; nearly all actives have a fitted effect of over 75% in size
#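 Compounds were preincubated with 20 nM G9a for 15 min, after which biotinylated H3K9 peptide (500 nM) and SAM (20 uM) started a 2 h room-temperature reaction. Monomethylated product was quantified by antibody-based AlphaScreen chemiluminescence.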
# HP1b chromo inh: HTS for Inhibitors of HP1-beta Chromodomain Interactions with Methylated Histone Tails. Chromobox protein homolog 1 (Homo sapiens), P83916. AlphaScreen HP1-beta / biotin-H3K9me3 peptide binding. Potency, µM (series often up to 114 µM), for the others: at the highest dose activity change, negative = inhibition, usual class: inhibitors. 390,000 compounds, 0.56% hits; note: nearly all actives have a fitted effect of over 70% in size
#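 AlphaScreen: HP1-beta (50 nM) preformed 30 min with biotin-H3(1-18)K9me3 peptide (50 nM) in PBS pH 7.4, 0.01% Tween-20. Compound added for 30 min at RT, then streptavidin donor/nickel chelate acceptor beads (10 ug/mL) for 30 min.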
# JMJD2A Tudor inh: qHTS Assay for Inhibitors of JMJD2A-Tudor Domain; AlphaScreen JMJD2A-Tudor / H3K4me3 peptide binding; Potency, µM (doses to about 114 µM), for the others: at the highest dose activity change, negative = inhibition, usual class: inhibitors; 390,000 compounds, 4.4% hits; AID 504339, 2011; note: % is set by controls: 0 for no effect and ±100 for the full control effect; nearly all actives have a fitted effect of over 50% in size
# BAZ2B block: qHTS Assay for Inhibitors of BAZ2B. Potency, µM (titrated, usually from 114 µM), for inactives: at the highest dose activity change, negative = inhibition, usual class: inhibitors. AlphaScreen BAZ2B-H3K14Ac peptide displacement. 360,000 compounds, 4.4% hits. Bromodomain adjacent to zinc finger domain protein 2B (Homo sapiens), Q9UIF8; note: % is set by controls: 0 for no effect and ±100 for the full control effect; nearly all actives have a fitted effect of over 60% in size
#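 BAZ2B (50 nM) with biotin-H3(5-23)K14Ac peptide (50 nM) in PBS pH 7.4, 0.01% Tween-20, preformed 30 min, then compound 30 min at room temperature; top concentration 110uM. AlphaScreen streptavidin donor/nickel chelate acceptor beads (10 ug/mL final), 20 min dark, signal read.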
# Sfp inh: qHTS Assay for Inhibitors of Bacillus subtilis Sfp phosphopantetheinyl transferase (PPTase) | 4'-phosphopantetheinyl transferase ffp (Bacillus subtilis), Q9F4F7 | Biochemical Sfp PPTase activity, qHTS | Potency, µM, for inactives: largest response in the series, negative = inhibition, most hits filed as inhibitors | 310,000 compounds, 3.5% hits | AID 1490, 2009;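 note: the enzyme is Sfp with the accession as filed and its product quenches rhodamine fluorescence; 0% = enzyme reaction without inhibitor and -100% = no enzyme wells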
#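 After 15 min at room temperature with compound, 15 nM Sfp received 5 uM rhodamine-CoA plus 12.5 uM BHQ-2-ybbR (50 mM Hepes pH 7.6, 10 mM MgCl2). Rate came from the fluorescence difference over 30 min, ex 525/em 598 nm.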
# L3MBTL1 inh: qHTS Assay for the Inhibitors of L3MBTL1; Lethal(3)malignant brain tumor-like protein 1 (Homo sapiens), Q9Y468; AlphaScreen L3MBTL1–H3K9me1 peptide binding; Potency, µM (top dose mostly 57.1 µM), for inactives: at the top dose activity, negative = inhibition, hits mostly inhibitors; 230,000 compounds, 0.66% hits; note: % is set by controls: 0 for no effect and ±100 for the full control effect; nearly all actives have a fitted effect of over 60% in size
# Target sequence (Q9Y468 whole entry, looked up): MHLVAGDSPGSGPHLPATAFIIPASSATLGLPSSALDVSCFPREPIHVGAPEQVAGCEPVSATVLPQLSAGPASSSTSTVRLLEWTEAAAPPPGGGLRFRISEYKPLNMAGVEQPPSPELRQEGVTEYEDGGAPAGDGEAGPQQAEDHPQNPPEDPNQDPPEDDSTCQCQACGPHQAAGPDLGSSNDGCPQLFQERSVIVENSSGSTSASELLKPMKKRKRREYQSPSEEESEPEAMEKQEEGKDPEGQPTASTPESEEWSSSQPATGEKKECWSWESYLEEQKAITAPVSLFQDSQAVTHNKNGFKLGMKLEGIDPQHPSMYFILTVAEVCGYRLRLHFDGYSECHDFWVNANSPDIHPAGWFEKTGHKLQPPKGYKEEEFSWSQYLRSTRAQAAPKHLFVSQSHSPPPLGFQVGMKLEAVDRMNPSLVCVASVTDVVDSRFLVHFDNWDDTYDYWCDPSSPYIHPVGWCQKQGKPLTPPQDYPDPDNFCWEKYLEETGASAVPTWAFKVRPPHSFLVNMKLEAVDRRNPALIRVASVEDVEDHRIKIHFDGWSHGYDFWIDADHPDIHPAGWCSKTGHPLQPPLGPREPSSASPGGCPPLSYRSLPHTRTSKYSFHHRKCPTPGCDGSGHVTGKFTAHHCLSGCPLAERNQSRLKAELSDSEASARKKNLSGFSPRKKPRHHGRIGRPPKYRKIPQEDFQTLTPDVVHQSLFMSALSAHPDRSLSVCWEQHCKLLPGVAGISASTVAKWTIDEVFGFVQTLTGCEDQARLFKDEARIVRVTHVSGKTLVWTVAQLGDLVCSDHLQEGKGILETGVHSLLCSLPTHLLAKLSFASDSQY
#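 AlphaScreen assay: L3MBTL1 (50 nM final) was preincubated 30 min at room temperature with biotinylated H3(1-15)K9me1 peptide (75 nM final), then 30 min with library compounds; streptavidin donor and nickel chelate acceptor beads (10 ug/mL final) added, 30 min dark.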
# * = called active by the depositor; ? = inconclusive; · = no result given; [ ] = another dose, or the depositor's remark. A selection: hits, their analogues and other compounds. The true share with any hit is near 12%. Calls come from the whole dose curve; as a rule, active = well fitted curve in the direction sought with a large enough effect; inconclusive = small, poorly fitted or top-dose-only effect, or another doubt; inactive = no such curve, though single readings can be large; an effect the other way counts as inactive or inconclusive. Potency is the fitted concentration of half-maximal effect.
SMILES,G9a block,HP1b chromo inh,JMJD2A Tudor inh,BAZ2B block,Sfp inh,L3MBTL1 inh
NS(=O)(=O)c1ccc(NC(=O)c2cccc(N3C(=O)c4ccccc4C3=O)c2)cc1,10µM*,1%[57 µM],?,?,?,·
CCCc1cc(=O)n2[nH]c(NC(=O)c3ccco3)nc2n1,79µM*,23%,6%,-26%,-8%,·
COc1cccc(NC(=O)c2ccc(-c3ccccc3[N+](=O)[O-])o2)c1,?,23%,-27%,?,45µM*,-8%
Oc1ccc2ccccc2c1N=Nc1ccccn1,3.2µM*,8.9µM*,35µM*,4µM*,-15%,10µM*
Cc1nc(SCC(N)=O)c(C#N)c(C)c1C,-3%,50%,-11%,3%,7%,·
CCCS(=O)(=O)N1CCN(C(=O)c2ccco2)CC1,-24%,22%,-6%,9%,14%,·
Cc1onc(-c2c(Cl)cccc2Cl)c1C(=O)N1CCOCC1,-1%,21%,-8%,79µM*,14%,·
COC(=O)c1ccc(CSC2=NC[C@@H]3[C@@H]4C(=O)N(Cc5ccccc5)C(=O)[C@@H]4[C@](Cc4ccccc4)(C(=O)OC)N23)cc1,·,-4%,79µM*,·,·,-1%
COc1cc(-c2oc3ccc(C)cc3c(=O)c2O)cc(OC)c1OC,2%[59 µM],70%,16%,15%,·,·
Cc1ccc(CNC(=O)c2c(-c3cccc(Br)c3)noc2C)o1,-19%[59 µM],35%[57 µM],-10%,3%,·,·
CCCCCCNC(=O)N[C@H](C(=O)NCCC[C@H]1CN2C(=NC[C@H]2C)N1CCC(c1ccccc1)c1ccccc1)C(C)O (stereo partly specified),?,·,·,20µM*,2.2µM*,·
COc1ccc(N=Nc2c(C)[nH][nH]c2=O)cc1,?,-30%,-34%,56µM*,-13%,·
COc1cc(C(=O)N2CCN(Cc3ccccc3C(F)(F)F)CC2)cc(OC)c1OC,?,?,20µM*,32µM*,?,-9%
Cc1nn(CC(=O)NCc2ccc(N(C)C)cc2)c(=O)c2c(C)n(-c3ccc(Cl)cc3)nc12,6%[59 µM],12%[57 µM],-20%,3%,·,·
Cc1ccc(OCC(=O)NCCCNC(=O)c2ccncc2)cc1,32µM*,-4%,-18%,10%,-1%,·
COc1ccc(OCC(=O)NC(=S)Nc2ccc(N3CCOCC3)c(Cl)c2)cc1,?,-18%,-25%,?,-26%,·
COc1ccc(N2CC(C)Cn3c2nc2c3c(=O)n(Cc3ccc(F)cc3)c(=O)n2C)c(OC)c1 (stereo unspecified),?,-22%,-20%[57.1 µM],?,?,-5%
COc1ccc(CNc2ccc3cc(S(=O)(=O)N4CCCCC4)ccc3n2)cc1,11µM*,30%,3%,-20%,·,·
Cc1ccsc1CN1CCc2nc(Nc3ccccc3)ncc2C1,-46%[59 µM],-13%,?,?,·,·
CCOc1cc(/C=C2\C(=O)N(c3nc(-c4ccc(Br)cc4)cs3)N=C2c2ccccc2)ccc1O,?,?,?,?,-27%,·
CCOC(=O)c1ccccc1NC(=O)N(C)CCc1c(C)nn(CC)c1C,-4%[12.7 µM],30%,-9%,-9%,·,·
CCCCOc1ccc(N=Nc2ccc(N)nc2N)cn1,20%[0.501 µM],?,35µM*,14%,1%,·
COC(=O)c1cccc(CN2C(=O)SC(Nc3ccccc3)C2=O)c1 (stereo unspecified),79µM*,34%,1%,-9%,3%,?
